# PubChem BioAssay (NCATS)
# The source made the active and inactive calls. A call without a number means that no potency is given here. Calls come from the whole dose curve; as a rule, active = well fitted inhibition curve with a large enough effect; inconclusive = small, poorly fitted or top-dose-only effect; inactive = no such curve, though single readings can be large or run the other way.
# Assay: qHTS assay for measurement of the activity of small molecule inhibitors on Zika virus induced Caspase-3 activity in human astrocytoma cells (AID 1224859)
# Details: SNB-19 ZIKV-induced caspase-3/7, luminescence, 6 h; series mostly up to 45.7 µM
# From the text: National Center for Advancing Translational Sciences [NCATS]
# Johns Hopkins University School of Medicine
# Increase in the Caspase-3 activity indicates an activation of apoptosis cell death pathway caused by Zika virus infection in certain types of neuronal cells including human neural progenitor cells (hNPCs), astrocytes, and astrocytoma cell line (SNB-19). This cell-based caspase-3 activity assay measures the increased caspase-3 activity in the astrocytoma cell line (SNB-19) after a 6-hour Zika virus infection with a luminescence readout. A decrease in the luminescence signal in this assay by small molecule treatment indicates an inhibitory effect of that small molecule on the Zika virus induced caspase-3 activity that may correlate with its effect on reduction of Zika virus caused cell death.
# The medium for SNB-19 cells is composed of RPMI 1640 (ATCC, Cat.# 30-2001), 10% fetal bovine serum (FBS) (GE healthcare Life Sciences, Cat.# SH30071.03), and 1% Pen/Strep (Gibco, Cat.# 15140-122). A Caspase-Glo 3/7 assay kit (catalog number G8092; Promega, Madison, WI) was used to detect caspase-3 activity induced by Zika virus infection in human cells. The reagent mixture was reconstituted as described in the protocol from the manufacturer. Polystyrene tissue culture treated and PDL coated white plates were obtained from Greiner Bio-One (Monroe, NC). Cells were seeded in 384- or 1536-well assay plates and cultured at 37 C with 5% CO2 for 16 to 20 hours. The typical cell seeding density in the 1536-well plate assay is 250 cells/well in 3ul medium for SNB-19 cells in tissue culture treated plates. Compounds were added to cells and incubated for one hour before addition of ZIKV solution to cells (2 FFU/cell). After incubation at 37 C with 5% CO2 for 6 hours, the reagent mixture of Caspase-Glo 3/7 assay kit was added to each well, followed by incubation at room temperature for 30 minutes. The luminescence intensity of the assay plates was measured using a ViewLux plate reader (PerkinElmer). Data were normalized by using the cell-containing wells without ZIKV as a negative control (0% induction of caspase 3/7 activity) and wells containing ZIKV infected cells (Caspase-3 activity induced) as a positive control (100% induction of caspase 3 activity). The percentage inhibitions of the increased Caspase-3 activity by small molecule inhibitors were then calculated.
row,SMILES,Potency
1,CO[C@H]1C=CO[C@@]2(C)Oc3c(C)c(O)c4c(O)c(c5c(c4c3C2=O)NC2(CCN(CC(C)C)CC2)N=5)=NC(=O)C(C)=CC=C[C@H](C)[C@H](O)[C@@H](C)[C@@H](O)[C@@H](C)[C@H](OC(C)=O)[C@H]1C,inactive
2,COc1ccc2c(Oc3ccc(NC(=O)c4c(C)n(CC(C)(C)O)n(-c5ccccc5)c4=O)nc3)ccnc2c1,inactive
3,CCCCCCCCCCCC1=C(O)C(=O)C=C(O)C1=O,inactive
4,CCOC(=O)O[C@]1(C(=O)OCCl)CC[C@@H]2[C@H]3CCC4=CC(=O)C=C[C@]4(C)[C@@H]3[C@@H](O)C[C@@]21C,inactive
5,COC1CCC(N(C(=O)C2CCC(C)CC2)c2cc(C3=CCCCC3)sc2C(=O)O)CC1 (stereo not given),inactive
6,O=C(O)C=Cc1ccc(O)c(O)c1,inactive
7,O=C(O)c1c(Cl)c(Cl)c(Cl)c(Cl)c1-c1c2cc(I)c(=O)c(I)c-2oc2c(I)c(O)c(I)cc12,inactive
8,O=C1NC(=O)C(c2ccccc2)(c2ccccc2)N1,inactive
9,O=C(Nc1c(Cl)cncc1Cl)c1ccc(OC(F)F)c(OCC2CC2)c1,inactive
10,c1cc(-c2sc(-c3ccncc3)c(-c3ccncc3)c2-c2ccncc2)ccn1,inactive
11,CC(=O)CCCCn1c(=O)c2c(ncn2C)n(C)c1=O,inactive
12,COCCOc1nc(-c2ccc(Cl)c(Cl)c2)n(-c2ccc(NC(=O)CCl)cc2)n1,inactive
13,COCCCCC(=NOCCN)c1ccc(C(F)(F)F)cc1,inactive
14,Cc1nnc(C(C)C)n1C1C[C@H]2CC[C@@H](C1)N2CC[C@H](NC(=O)C1CCC(F)(F)CC1)c1ccccc1 (stereo not given in full),inactive
15,O=C(O)CCC1CCC(c2cc(F)ccc2F)(S(=O)(=O)c2ccc(Cl)cc2)CC1 (stereo not given),inactive
16,CC(=O)Oc1cc2c(s1)CCN(C(C(=O)C1CC1)c1ccccc1F)C2 (stereo not given),inactive
17,CCCCC1C(=O)N(c2ccccc2)N(c2ccccc2)C1=O,inactive
18,CCCCCN(C)CCC(O)(P(=O)(O)O)P(=O)(O)O,inactive
19,C[N+](C)(C)CCCCCC[N+](C)(C)C,inactive
20,Cc1ccc(C(C)(O)c2nc3ccccc3s2)c(C)c1 (stereo not given),inactive

row,SMILES,Potency
1,COCCOC(=O)C1=C(C)NC2=C(C(=O)CC(c3ccccc3OC)C2)C1c1cccc(O)c1 (stereo not given),inactive
2,Cc1cccc(Nc2nc(-c3ccncc3)cs2)c1,inactive
3,CCN1CCC[C@H]1CNC(=O)c1cc(S(N)(=O)=O)ccc1OC,inactive
4,CCOc1ccc(Nc2nc(-c3c(C)nc4ccccn34)cs2)cc1,inactive
5,COC(=O)N[C@H](C(=O)N1CCC[C@@H]1c1ncc(-c2ccc(-c3ccc(-c4cnc([C@@H]5CCCN5C(=O)[C@@H](NC(=O)OC)C(C)C)[nH]4)cc3)cc2)[nH]1)C(C)C,inactive
6,O=C(Nc1ccccc1Br)N[C@@H]1CCN(c2ccc(C(F)(F)F)cn2)C1,inactive
7,Nc1ncnc2ccccc12,inactive
8,OC[C@H]1O[C@@H](n2cnc3c2NC=NC[C@@H]3O)C[C@H]1O,inactive
9,CCn1c(C(=O)N(C2CC2)C2CC2)cc2c3c(ncn3C)c(Nc3cc(C)n(C)n3)nc21,inactive
10,O=C(NCc1ccccc1)c1csc(Nc2ccncn2)n1,inactive
11,CC=CCC=CCCC(=O)[C@H]1O[C@@H]1C(N)=O,inactive
12,COc1ccc2c3c1OC1C[C@@H](O)C=C[C@@]31CCN(C)C2 (stereo not given in full),inactive
13,O=C(O)C(O)Cc1ccc(O)c(O)c1 (stereo not given),inactive
14,CCN(CC)CCOc1ccc(C(=C(Cl)c2ccccc2)c2ccccc2)cc1,inactive
15,Nc1nc(F)nc2c1ncn2[C@@H]1O[C@H](COP(=O)(O)O)[C@@H](O)[C@H]1O,inactive
16,C[C@@H]1CCN(C(=O)CC#N)C[C@H]1N(C)c1ncnc2[nH]ccc12,inactive
17,O=C(NCCN1CCOCC1)c1ccc(Cl)cc1,inactive
18,CN(C)C1CCN(C(=O)c2ccc(NC(=O)Nc3nc(N4CCOCC4)nc(N4CCOCC4)n3)cc2)CC1,inactive
19,CC=C(C)C(=O)O[C@H]1C(C)=C[C@]23C(=O)[C@@H](C=C(CO)[C@@H](O)[C@]12O)[C@H]1[C@@H](C[C@H]3C)C1(C)C,inactive
20,c1ccc2c(-c3cnn4cc(-c5ccc(N6CCNCC6)cc5)cnc34)ccnc2c1,inactive
